# MARV entry inh: qHTS for inhibitors of binding or entry into cells for Marburg Virus. Marburg virus pseudotyped entry inhibition, cell reporter. Potency, µM (top dose mostly 37.8 µM), for inactives: at the highest dose activity change, negative = inhibition, most hits filed as inhibitors. hit rate 1.8% among 300,000; calls by dose curve; tested in HEK293 cells; further: potency means the concentration at half of the fitted maximal effect; on the % scale 0 is the no-effect control and ±100 the full control effect
# HCMV antiviral: qHTS Assay for inhibitors of the human cytomegalovirus (HCMV). HFF cells, HCMV-luciferase reporter, 72 h; hits give low values. activity change, negative = inhibition, % at 57.5 µM. hit rate 4.5% among 410,000; in the data active means activity change below about -60%; inconclusive means no clear call, values can overlap the other calls; inactive means above about -39%; further: on the % scale 0 is the no-effect control and ±100 the full control effect
#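 Cell-based, HFFs, 1000 cells/well, 16 h 37C; cpds in DMSO + HCMV-luc, MOI 1 PFU/cell; 72 h 37C; OneGlo luminescence after 5 min RT; norm. to buffer vs Salinomycin 10uM.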
# HCV inhibitor: qHTS Assay for Inhibitors of Hepatitis C Virus (HCV); Huh7.5.1 HCVcc-Cre infection, luciferase reporter, 44 h; Potency, µM (top dose mostly 41.8 µM), for the others: at the top dose activity change, negative = inhibition, most hits filed as inhibitors; hit rate 3.4% among 340,000; AID 651820, 2012; active means well fitted inhibition curve with a large enough effect; inconclusive means small, poorly fitted or top-dose-only effect, or another doubt; inactive means no such curve, though single readings can be large or run the other way; further: potency means the concentration at half of the fitted maximal effect; on the % scale 0 is the no-effect control and ±100 the full control effect
#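 Whole-lifecycle infectious HCVcc-Cre system; cells 1,000/well, compound then virus (~0.5 moi) added 4 h after plating, 44 h culture. Luciferase read 15 sec following 15 min substrate incubation, room temp.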
# SARS PLP yeast: qHTS of Yeast-based Assay for SARS-CoV PLP; S. cerevisiae expressing SARS-CoV PLpro, growth rescue; Potency, µM (highest dose often 32.9 µM), for inactives: at the top dose activity, positive = growth rescue, hits mostly activators; hit rate 0.19% among 330,000; AID 485353, 2010; calls by dose curve; further: potency means the concentration at half of the fitted maximal effect; 0% is about no effect; nearly all actives have a fitted effect of over 55% in size
# LASV entry inh: qHTS for Inhibitors of binding or entry into cells for Lassa Virus. Potency, µM (doses to about 37.9 µM), inactives show top-dose activity change, negative = inhibition, usual class: inhibitors. Lassa virus pseudotype entry inhibition, cell reporter. hit rate 1.2% among 300,000; calls by dose curve; tested in HEK293 cells; further: potency means the concentration at half of the fitted maximal effect; on the % scale 0 is the no-effect control and ±100 the full control effect; nearly all actives have a fitted effect of over 50% in size
# FMDV antiviral: High Throughput Screening for Foot and Mouth Disease Virus Antivirals; FMDV antiviral cell-based qHTS; Potency, µM (top dose mostly 57.9 µM), for inactives: at the top dose activity change, negative = inhibition, most hits filed as inhibitors; hit rate 1.2% among 410,000; AID 1159524, 2015; calls by dose curve; tested in HEK293T cells; further: read-out not given here; potency means the concentration at half of the fitted maximal effect; on the % scale 0 is the no-effect control and ±100 the full control effect; nearly all actives have a fitted effect of over 45% in size
# * marks the source's active call; other numbers are inactive results; ? = inconclusive; · = not tested or not shown; [ ] = remark or other dose. The list is not random: actives were taken first. Their share in the collection is about 8%.
SMILES,MARV entry inh,HCMV antiviral,HCV inhibitor,SARS PLP yeast,LASV entry inh,FMDV antiviral
COc1ccccc1CNC(=O)c1cnc2sc(N3CCCCCC3)nn2c1=O,·,?,·,·,-4%[46.1 µM],-24%
COc1cccc(NC(=O)Cn2c(=O)n(CCCCC(=O)NCc3ccc4c(c3)OCO4)c(=O)c3ccccc32)c1,?,?,·,·,-1%[46.1 µM],-6%
CN(CC1CCCO1)S(=O)(=O)c1ccc(C(=O)Nc2nc3cc4c(cc3s2)OCO4)cc1 (stereo not drawn),·,-85*,?,-2%,·,0%
CCOc1ccc(CCN2C(=S)N([C@@H](CC(C)C)CN3CCCC3CN3C(=S)NC[C@@H]3Cc3ccc(O)cc3)C[C@@H]2Cc2ccccc2)cc1 (stereo partly drawn),·,-39,10µM*,·,·,-26%
CN(C)S(=O)(=O)c1ccc(NC(=O)CSc2nc3ccccc3n2-c2ccccc2)cc1,?,?,?,-3%,18µM*,0%
Cc1c(C(=O)NCc2ccccc2)oc2ccc(S(=O)(=O)N3CCC4(CC3)OCCO4)cc12,?,-16,?,-10%,?,?
Cc1cccc(OCC(=O)Nc2ccc(OCc3cc(=O)n4cc(C)ccc4n3)cc2)c1,·,11,·,·,0%[46.1 µM],-28%
BrC(=C\c1ccccc1)/C=N/Nc1nc(N2CCOCC2)nc(N2CCOCC2)n1,7.9µM*,32,?,-46%,-17%,-26%
CCS(=O)(=O)N1CCCc2cc(C(=O)Nc3cc([N+](=O)[O-])ccc3C)ccc21,-9%[46.1 µM],-39,·,·,-10%[46.1 µM],28µM*
Nn1cc(-c2ccccc2)nc1SCC(=O)Nc1ccc2c(c1)OCO2,10%,-100*,-8%,-13%,1%,23%
Nc1c(Cl)cc(-c2csc(N3CCCC3c3nc4cc(Cl)c(Cl)cc4n3CCCO)n2)cc1Cl (stereo not drawn),·,17,2µM*,·,·,8%
COc1ccc(NC(=O)c2c(C)oc3ccc(O)c(CN4CCN(Cc5ccccc5)CC4)c23)cc1,?,?,·,·,?,-22%
COc1cc(Cl)c(NC(=O)CN(C)S(=O)(=O)c2ccc3c(c2)CCCC(=O)N3)c(OC)c1,·,?,·,·,-29%[46.1 µM],?
Cc1ccc(NC(=O)c2oc3ccc(S(=O)(=O)N4CCC5(CC4)OCCO5)cc3c2C)c(C)c1,·,-26,·,·,-10%[46.1 µM],?
COc1ccc(NC(=O)CN(C)S(=O)(=O)c2ccc(C)cc2)c([N+](=O)[O-])c1,8%,-15,-6%,-9%,-3%,-3%
CCc1ccc(S(=O)(=O)Nc2c(C)nn(C)c2C)cc1,-4%,-69*,13µM*,-9%,0%,?
Cn1c(=O)c2cc(NC(=S)NCc3ccccc3F)ccc2n1Cc1cccc(C(F)(F)F)c1,·,-69*,·,·,·,-10%
Cc1ccc(C(C[N+](=O)[O-])c2c(N)n(C)c(=O)n(C)c2=O)cc1 (stereo not drawn),·,57,13%,-21%,·,0%
COc1ccc(-c2csc(NC(=O)c3ccccc3NS(=O)(=O)c3ccc(C)cc3)n2)cc1,13µM*,-96*,5µM*,-40%,?,?
N#C[C@@H](c1ccccc1)C1CCN(S(=O)(=O)CCCCl)CC1,·,-3,·,·,·,·
CCOC(=O)c1ccc(N2C(=O)c3n[nH]c(C)c3C2c2ccccc2)cc1 (stereo not drawn),?,-13,6%,0%,-20%,-7%
O=C(Nc1ccc(S(=O)(=O)NC2=NCCCCC2)cc1)c1ccc(C(F)(F)F)cc1,·,-67*,?,1%,·,?
CCC1OC23CCCCC2C(C#N)(C(=N)O3)C1(C#N)C#N (stereo not drawn),1%,?,-12%,4%,20%,14µM*
CSc1cc(/C=N/O)c(SC)s1,?,-6,10µM*,-22%,-16%,-26%
O=C(Nc1nc2ccccc2[nH]1)c1ccc(Cl)c(S(=O)(=O)N2CCCC2)c1,?,·,22µM*,-5%,?,?
SMILES,MARV entry inh,HCMV antiviral,HCV inhibitor,SARS PLP yeast,LASV entry inh,FMDV antiviral
COc1cccc(-c2nn(C)c3sc(C(=O)Nc4ccc5c(c4)OCCO5)cc23)c1,0%,·,3.2µM*,-1%,-7%,26%
O=C(O)CCNc1ccc(NCCC(=O)O)c2c1C(=O)c1ccccc1C2=O,·,-72*,-8%,-5%,·,?
Cc1sc(NC(=S)NC(=O)CCc2ccccc2)c(C(N)=O)c1C,?,-83*,?,-11%,?,-1%
COc1cc(NC(=O)COc2ccc(-n3cnnn3)cc2)cc(OC)c1OC,-9%,-6,11µM*,2%,25%,?
O=C(NCCc1nnc2n1CCN(Cc1ccc(F)cc1)CC2)c1ccc(F)cc1,·,·,·,·,·,-10%
CC(=O)c1sc(NC(=O)COc2ccccc2)nc1C,9%[46.1 µM],13,-13%,-6%,-16%,53%
COc1ccc(C(CC(=O)N2CCCC2)c2c(OC)cc(OC)c3ccc(=O)oc23)cc1 (stereo not drawn),·,-22,2.8µM*,1%,·,0%
CCCCOc1ccc(C(=O)Nc2ccc3c(c2)CCCN3C(=O)c2cccs2)cc1,·,-87*,·,·,?,25µM*
O=c1cc(-c2ccc(O)c(O)c2)oc2ccc3ccccc3c12,?,-5,?,0%,?,6.3µM*
COc1ccc(OC)c(CNC(=O)c2ccc3c(c2)c(C)c(C)n3Cc2ccc(Cl)cc2)c1,·,0,·,·,?,-8%
CC(C)(C)c1cc(C(=O)/C=C/c2ccc(C(=O)O)cc2)cc(C(C)(C)C)c1,·,·,·,·,·,25µM*
C=CC[C@@H]1C=CC(O/N=C/C[C@@H]2C=C[C@H](OC(C)=O)[C@@H](COC(C)=O)O2)[C@@H](CO)O1 (stereo partly drawn),4%[14.2 µM],·,·,·,·,·
CC(C)=CCCC(C)CN1CCC(N2CCC(C(=O)N3CCCC3)CC2)CC1 (stereo not drawn),·,?,2.5µM*,-1%,·,?
CNc1nc(-c2ccc3c(c2)CCN3C(=O)c2ccccc2C)cs1,?,-35,?,-1%,?,8%
CCCN(CCC)C(=O)Cn1c(SCc2cccc(F)c2)nc2cccnc21,·,-22,·,·,-4%[46.1 µM],1%
CCCCN(CCCC)CCNC(=O)c1cn(C)c2ccc(S(=O)(=O)N3CCOCC3)cc2c1=O,-7%[46.1 µM],-5,·,·,-25%[46.1 µM],-16%
COC(=O)c1cc(-c2ccc(C)cc2)c2c(=O)n(C)c(=O)n(C)c2n1,?,-12,·,·,?,11%
O=C(/C=C/c1ccc([N+](=O)[O-])cc1)NCc1ccccn1,24%,25,21%,22%,11%,-16%
COCCN1C(=O)CC[C@@]23C1=NC(C(=O)OC)=C(C(=O)OC)[C@@H]2N(Cc1ccccc1)c1ccccc13,-9%[14.2 µM],·,·,·,·,·
O=C(CNC(=O)c1cccc(S(=O)(=O)N2CCc3ccccc32)c1)Nc1ccccc1Br,?,-83*,?,·,?,52%
COCCCNC(=O)c1ccc([N+](=O)[O-])cc1,1%[46.1 µM],0,5%,-2%,-1%[46.1 µM],9%
COCCNC(=O)c1ccc2c(=O)n(Cc3ccco3)c(SCC(=O)NC3CCCCC3)nc2c1,21%,0,?,4%,4%,-3%
CCCN1C(=O)COc2ccc(-c3n[nH]c(=O)c4ccccc34)cc21,10µM*,-102*,-23%,1%,-2%[46.1 µM],?

# From PubChem
